In the library only some 11% were active in any assay of this set; here they are far more common.
NS1 function inh = inhibitors of influenza NS1 protein function; actives 0.4% (n = 270,000); Potency, µM (titrated, usually from 46.1 µM); AID 2326; calls by dose curve; further: actives are rising curves; nearly all actives have a fitted effect of over 50% in size
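A cell-based growth assay was used: compounds that relieve NS1-induced slow growth of budding yeast raise OD600. Assay medium was yeast nitrogen base with ammonium sulphate and -URA supplement, pH 6.0, with 2% galactose.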
Pf growth 96h = P. falciparum growth inhibition at 96 hour, primary screen for plastid delayed-death inhibitors. P. falciparum luciferase reporter growth, 96 h. Potency, µM (top dose mostly 28.7 µM), hits mostly inhibitors. actives 6.9% (n = 320,000). AID 504834
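Plates of compound plus infected erythrocytes (2% hematocrit, 0.05% parasitemia final) incubate 96 hours, 37 C, 5% CO2. Detection reagent added; reduced luminescence from the parasites' luciferase reporter flags inhibition.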
AMA1 RON2 block = inhibitors of Plasmodium falciparum AMA1-RON2 interaction; actives 0.2% (n = 360,000); AlphaScreen AMA1-biotinylated RON2 peptide binding; Potency, µM (doses to about 58.2 µM), usual class: inhibitors; further: nearly all actives have a fitted effect of over 45% in size
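AMA1 (3D7) with his tag at 25 nM final met compounds first, then biotinylated RON2 peptide at 25 nM; detection used donor plus acceptor beads, 10 µg/mL apiece, read by AlphaScreen after 30 min at room temperature.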
Sm TGR inh = S. mansoni TGR enzyme inhibition; purified TGR, DTNB reduction, TNB absorbance 405 nm; Potency, µM (top dose mostly 114 µM), hits mostly inhibitors; actives 3% (n = 360,000); AID 485364; further: nearly all actives have a fitted effect of over 60% in size
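Kinetic colorimetric format: TGR-catalysed, NADPH-driven DTNB reduction monitored via TNB absorbance. Enzyme dispensed at 20 nM; compound exposure 15 min at room temperature before reaction start.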
Pf growth 48h = P. falciparum growth inhibition at 48 hours (one generation); Potency, µM (titrated, usually from 28.7 µM), usual class: inhibitors; P. falciparum luciferase growth in erythrocytes, 48 h; actives 5.9% (n = 310,000); AID 504832
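Cell-based growth assay: transgenic P. falciparum expressing firefly luciferase, cultured in red cells within RPMI 1640 containing 0.5% w/v Albumax, 24 mM bicarbonate and gentamycin. A drop in luciferase activity indicates inhibition.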
Numbers stand for hits; – = inactive; ? = inconclusive; · = no result shown; [ ] = dose if it differs, or a comment. Unless noted, the call rests on the fitted dose curve; in most records, active means well fitted curve in the direction sought with a large enough effect; inconclusive means small, poorly fitted or top-dose-only effect, or another doubt; inactive means no such curve, though single readings can be large; an effect the other way counts as inactive or inconclusive.

SMILES	NS1 function inh	Pf growth 96h	AMA1 RON2 block	Sm TGR inh	Pf growth 48h
O=S(=O)(c1ccc2c(c1)OCCO2)N1CCC(c2nc3ccccc3[nH]2)CC1	–	·	–	–	?
CN1CCc2nc(SCC(=O)Nc3cccc(F)c3)c(C#N)c(-c3cccs3)c2C1	–	10µM	–	20µM	13µM
O=C1OC(c2ccccc2)(c2ccccc2)c2ccccc21	·	·	–	·	·
CCN(C(=O)CN1CCCCCC1)c1c(N)n(Cc2ccccc2)c(=O)[nH]c1=O	·	·	–	·	·
CCOC(=O)c1c(C)[nH]c(C=Nc2ccccc2)c1O	–	9.3µM	·	32µM	–
CCCNC(=O)Cn1c(=O)/c(=C\c2ccc(-c3cccc([N+](=O)[O-])c3)o2)s/c1=C\C(=O)C(C)(C)C	–	1.31µM	–	–	1.65µM
CCc1cc2c(=O)n(CCC(C)C)c(=S)[nH]c2s1	·	–	–	–	–
O=C(Oc1ccccc1)c1cccc2cccc(C(=O)Oc3ccccc3)c12	–	10µM	–	–	?
CCCNC(=O)Cn1c(=O)/c(=C\c2ccc(-c3ccc([N+](=O)[O-])cc3)o2)s/c1=C\C(=O)C(C)(C)C	–	?	–	–	9.28µM
CC(CCc1ccccc1)NC(=O)CSc1ccccc1 (stereo unspecified)	–	13µM	–[2.32 µM]	–	–
COC(=O)c1c(NC(=O)CN2CCC3(O)CCCCC3C2c2ccc(F)cc2)sc(C)c1C (stereo unspecified)	?	?	–	–	8.28µM
CCCN(CCC)CCCNc1ccc(C(=O)Nc2cccc(OC)c2)cc1[N+](=O)[O-]	·	–	–	–	1.5µM
Cc1ccc(OCCOC(=O)c2cc(S(=O)(=O)N3CCCCC3)ccc2N2CCOCC2)cc1	·	13.1µM	–[11.6 µM]	–	?
Cc1nc2cc([N+](=O)[O-])ccc2c(=O)n1-c1ccc(Br)cc1	–	13.1µM	–	?	–
Cc1cccc2c(C(=O)O)c3cccc(C)c3nc12	·	·	–	·	·
Fc1ccc(NC(=S)Nc2cccc3cnccc23)cc1	·	?	–	45µM	?
O=S(=O)(c1ccc(SCc2cccc(Cl)c2)nc1)N1CCCC1	·	–	–	–	–
COc1ccc(-c2noc(C)c2-c2ccc3ccccc3n2)c(O)c1	–	14.7µM	–	–	11.7µM
O=C1CSCN1c1ccc(Cl)c(Cl)c1	–	–	–	·	–
CCOc1nc(S(=O)(=O)c2ccc(C)cc2)c(Cl)s1	–	–[5.75 µM]	–	–	–
CCNC(=O)C1CCCN(C(=O)c2cc(C)oc2C)CC1 (stereo unspecified)	·	·	–	·	·
COCCn1cc(C(=S)N2CCCCC2)c2ccccc21	–	–	–	–	–
CC(=O)Nc1ccc(C(=O)Nc2ccc(S(=O)(=O)NCC3CCCO3)cc2)cc1 (stereo unspecified)	?	–	–	–	13.1µM
COC(=O)c1cccc(-n2c(C)cc(/C=C3\SC(=O)NC3=O)c2C)c1	·	·	–	·	·
Cc1ccc(C)c(N/C(N)=N/c2nc(C)cc(C)n2)c1	–	?	–	–	11.7µM
SMILES	NS1 function inh	Pf growth 96h	AMA1 RON2 block	Sm TGR inh	Pf growth 48h
COc1ccc(C)cc1C(=O)CCC(=O)NCCc1ccc(S(N)(=O)=O)cc1	–	–	–	–	–
O=C(NC(=S)Nc1cccc(F)c1)c1cccc([N+](=O)[O-])c1	–	–	–	20µM	–
COc1ccc(OC)c(S(=O)(=O)N2CCC(NC(=O)c3ccccc3)CC2)c1	–	?	–	–	?
Cc1ccc(C)c(COc2coc(CN3CCN(C(=O)c4ccco4)CC3)cc2=O)c1	·	?	–	–	12µM
Cc1nnc(N=c2ssnc2Cl)o1	·	–	–	28µM	–
COCCn1c(SCC(=O)Nc2cc(C)cc(C)c2)nc2ccccc2c1=O	–	–	–	–	–
COc1ccc(C2C(C#N)=C(SCC(=O)Nc3ccc(C)cc3)NC3=C2C(=O)CC(C)(C)C3)cc1 (stereo unspecified)	–	?	–	–	13µM
Cn1cccc1Cc1nnc(SCC(=O)N2CCCCCC2)n1-c1ccc(F)cc1	–	–	–	?	·
Cc1ccc(NC(=O)c2cnn3c(C(F)F)cc(-c4ccccc4)nc23)cc1F	·	·	·	–	·
COCCn1c(SCCCc2ccccc2)nc2c1c(=O)[nH]c(=O)n2C	–	–	–	–	?
COc1ccc(S(=O)(=O)N2CCC(CN3C(=O)c4cccc5cccc(c45)C3=O)CC2)cc1	?	1.5µM	–	–	?
COc1ccc(NC(=O)c2cc(C3CC3)nc3c2c(C)nn3-c2ccc(C)cc2)cc1OC	·	·	·	–	·
CCN(CC)c1ccc(NC(=S)NCC2CCCO2)cc1 (stereo unspecified)	–	?	?	?	–
CCOc1cccc2sc(NC(=O)c3ccc(S(=O)(=O)N4CCCCC4)cc3)nc12	·	·	·	–	·
Clc1ccc(-c2cnc3n2CCCCC3)cc1	·	–	–	–	–
COCC(=O)N[C@@H]1c2ccccc2CC[C@@H]1OCc1ccccc1	·	·	–	·	·
CCCCSc1nc(O)c(C2OC(=O)c3c2ccc(OC)c3OC)c(=O)n1-c1ccccc1 (stereo unspecified)	?	–	–	8.9µM	·
CC(=O)/C(=N/Nc1ccc([N+](=O)[O-])cc1)N1CCCc2ccccc21	–	–	–	?	?
Cc1[nH]c(=O)[nH]c1C(=O)CCCCC(=O)OCC(=O)Nc1ccccn1	–	–	–	–	–
Cc1ccc(N(Cc2ccccc2)C(=O)c2cc(S(=O)(=O)N3CCOCC3)ccc2N2CCCC2)cc1	·	?	?	–	2.6µM

Assay outcomes as filed in PubChem BioAssay.
